This is part of a sample that, as a whole, favours compounds with a hit. Of some 83,000 tested, about 20% had one in any assay.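 Compound tested at a single concentration for 48 hours in 96-well plates; a percent growth value below 10 was scored as active.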 Unmarked numbers belong to inactive results. The source made the active and inactive calls.

This test concerns HL-60(TB) leukemia. As to the kind of experiment: NCI-60 one-dose screen, 48 h (100 = growth as untreated, 0 = no growth, -100 = all killed). The note with it: 10 µM unless noted.
On to `CNC(=O)c1cc(Oc2ccc(NC(=O)Nc3ccc(Cl)c(C(C)(C)C)c3)c(F)c2)ccn1`, for which the growth is 46.7%. As for `COc1ccc(C(=O)N2NC(=O)/C(=C/c3cn(-c4ccccc4)nc3-c3ccccc3)N=C2c2ccccc2)cc1`, the growth was 103%. Take `COC(=O)c1c2c(c[n+]([O-])c1C)C(=O)C(NCc1ccccc1)=CC2=O`: the growth was -34.5% (active).

On to `NCCCn1c2c(c3cc(-c4ccn[nH]4)ccc3c1=O)C(=O)c1ccccc1-2`, for which the growth is 39.6%.

As to `CCOc1ccc(/C=C\C(=O)O)cc1`, the growth is 82.9%. Consider `N=C(N)c1ccc(-c2ccc(-c3ccc4ccccc4c3)s2)cc1`, for which the growth is 86.7%. Turning to `O=C(N/N=C\c1cc(Br)ccc1O)c1ccncc1`, the growth is -27.5% (active). In the case of `O=C(CI)Nc1ccc(O)c2ccccc12` it was -11.9% (active); in that of `Cc1ccc(Nc2cccc3ccccc23)cc1`, 96.2%; in that of `CC(C)=CCC[C@@H](C)[C@H]1CC[C@@]2(C)C3=C(CC[C@]12C)[C@@]1(C)CC[C@H](O)C(C)(C)[C@@H]1CC3`, 105%. `COc1cc(C2CC(=O)Nc3c2c(C)nn3-c2nc3ccccc3[nH]2)cc2c1OCC(=O)N2` (stereo not given): the growth was 77.4%.

For the compound `CCCCCCc1cc2cc(-c3nc4ccccc4[nH]3)c(=Nc3ccccc3C)oc2cc1O`, the growth is 12.2%. In the case of `C=CCn1cc(-c2nc3ccccc3s2)c2cc(-c3ccc4c5c(cccc35)C(=O)N(CCO)C4=O)ccc21` it was 101%. As to `COc1cccc2c1C(=O)c1c(O)c3c(c(O)c1C2=O)C[C@@](O)(/C(C)=N/NC(=O)c1cccc([N+](=O)[O-])c1)C[C@@H]3OC1CC(N)C(O)C(C)O1` (stereo not given in full), the growth was -45.1% (active). In the case of `CC1(C)OB(O)c2cc(-c3nc4ccc5[nH]ncc5c4c4c3CCCC4)ccc21` it was 90.7%. Regarding `CCN1CCN(CCNc2nccc(-c3c(-c4cccc(OC)c4)nc4occn34)n2)S1(=O)=O`, the growth was 119%. Take `N#Cc1cccc(-c2ccc3c(c2)NC(=O)/C3=C\c2ccc[nH]2)c1`: the growth is 64.8%. For `CC(C)(C)NC(=O)C(OC(=O)c1cccc(Cl)c1)c1ccc(Cl)cc1` (stereo not given), the growth was 103%.

Regarding `Cc1cc2nc3c4cc(C=O)ccc4n(CCN(C)C)c3nc2cc1C`, the growth is 16.9%. Consider `CSCc1ncc(-c2ccc(C(F)(F)F)cc2)c(NC2CCCCCC2)n1`, for which the growth is 20.7% [25 µM]. For `CCC(C#N)(CC)c1ccccc1`, the growth is 102%. Take `Brc1ccc(-c2nn(-c3ccccc3)cc2-c2nn[nH]n2)s1`: the growth was 103%. In the case of `NS(=O)(=O)c1ccc(NC(=O)/C(=C\c2ccc(Cl)cc2Cl)NC(=O)c2ccccc2)cc1` it was 84.8%.

`CC(CO)(CO)C(=O)O`: the growth was 108%. Regarding `NCCC(=O)c1ccc(Cl)cc1`, the growth is 95.6%. As for `Cc1cc(Br)c2nsnc2c1[N+](=O)[O-]`, the growth was 37.7%. Consider `COc1ccc(-c2cc(Cc3cccs3)c(=O)n(Cn3cncn3)n2)cc1`, for which the growth was 107%. On to `Cn1c2ccccc2c2c3c(c4c5ccccc5n(C)c4c21)C(=O)OC3`, for which the growth is 98.5%. Turning to `O=[N+]([O-])c1ccc(-c2cc(-c3ccc(Nc4nc(Nc5ccc(Cl)cc5)nc(Nc5ccc(Cl)cc5)n4)cc3)no2)cc1`, the growth is -63% (active). `CCc1c(Nc2ccccc2C)nc(N)[nH]c1=O`: the growth is 88.9%. The value for `COc1ccc(-c2cc(C#N)c(NNC(C)=O)[nH]2)cc1` was 11.4%.

For `Cc1[nH]c(C(=O)Nc2ccccc2OC2CCNC2)c(Cl)c1Cl` (stereo not given), the growth is 90.6%. The value for `CC(C)=CCC[C@H](C)c1ccc(C)c2c1OCN(CCO)C2` was 90.8%; that for `CC1(C)NC(=O)c2[nH]c3c(Cl)c(Cl)ccc3c2C1C#N` (stereo not given) was 65.4%; that for `CCOc1cccnc1/C=N/NC(N)=S` was -17% (active).

Take `COC(=O)Nc1ccc(NC(=O)OC)cc1`: the growth was 95.9%. Consider `CC/C(=C\c1ccc(N(C)C)cc1)c1ccncc1`, for which the growth is 29.5%.

With `C#C[C@]1(O)CC[C@H]2[C@@H]3CC=C4c5sc(-c6cccc(Br)c6)nc5CC[C@]4(C)[C@H]3CC[C@@]21C`, the growth was 77.9%. Consider `CCOC(=O)/C=C/c1ccc([N+](=O)[O-])o1`, for which the growth was -4.64% (active). In the case of `CNc1ccc(CSc2ccc(Cl)cc2)cc1`, the growth was 5.59% (active).
